Many of the other results were omitted from the sample, so hits are more common in it than they were.
RmlC RmlD mix: inhibitors of RmlC and RmlD coupled enzymes | RmlC/RmlD coupled enzyme inhibition, 384-well mixture HTS | inhibition, % at 5.5 µM | actives 0.39% (n = 110,000); in the data active = inhibition above about 30%, passing the limit was not always enough
HIV RNase H inh: blocks HIV-1 RNase H cleavage of RNA/DNA duplex; RT-RNase H RNA/DNA duplex cleavage, fluorescence; inhibition, % at 10 µM; actives 1.9% (n = 65,000); in the data active = inhibition above about 50%
RmlCD artifact: shows fluorescent artifact in RmlC/RmlD assay, dose-response counter-screen; RmlC/RmlD assay fluorescence artifact counter-screen; actives 96% (n = 360); calls only; shares compounds with RmlC RmlD mix; AID 1696; call rule not given here;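 note: compound alone with no enzyme and no substrates present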
A number is an active result; n = inactive; x = no result given; + = active, no number.

SMILES	RmlC RmlD mix	HIV RNase H inh	RmlCD artifact
C=CCNc1oc(-c2cccs2)nc1C#N	108	x	+
COC(=O)/C(=C/Nc1cccc2ccccc12)[N+](=O)[O-]	158	x	+
COCCNC(=O)CSc1nc2cc(OC)c(OC)cc2c(=O)n1Cc1ccco1	n	n	x
COC(=O)c1c(C#N)c(N)nc2c1CCC2	67	n	+
COC(=O)[C@H]1C[C@H]1[C@@H](NC(=O)c1ccc[nH]1)c1ccccc1	n	x	x
C/C(Cl)=C/Cn1c(SCc2ccc(Cl)cc2)nc2c1c(=O)[nH]c(=O)n2C	n	n	x
O=C(Nc1ccc(-c2nc3cc(NC(=O)c4cccs4)ccc3o2)cc1)c1cccs1	93	x	+
CCOC(=O)CSc1nc(C)cc(C)n1	n	x	x
N[C@@H](CO)c1nnc([C@H](CC(=O)O)NC(=O)C2CCNCC2)o1	n	x	x
CCCCNC(=O)c1cc2c(=O)n3cccc(C)c3nc2n(Cc2ccncc2)c1=N	89	n	+
Cc1oc2nc(SCC(=O)N3CCCCC3)nc(N)c2c1C	x	n	x
CCOC(=O)c1cc2ccc(OC(=O)c3ccco3)cc2oc1=O	+	n	+
COCCCn1c(=O)/c(=C\c2ccc(OC(F)F)c(OC)c2)s/c1=C(/C#N)C(=O)NCCOC	x	x	n
CC1(C)C[C@H](O)[C@@]23C[C@@H](OC2=O)[C@]2(C)C(=CCC4[C@@]5(C)CC[C@H](O)C(C)(C)C5CC[C@]42C)[C@@H]3C1 (some centres undefined)	n	x	x
CCc1ccc(NC(=O)CSc2nnc(SCC(=O)Nc3ccc(CC)cc3)n2N)cc1	n	x	x
CCc1ccc(-c2cc(C(F)(F)F)n3nc(C(=O)Nc4cnn(Cc5ccccc5C)c4)cc3n2)s1	+	x	+
CCOCC(=O)Nc1ccc(-c2cn3cccnc3n2)cc1	106	n	+
CCCn1c(-c2cccs2)nc2nc3ccccc3nc21	81	x	+
COc1ccc(-c2oc3ncn4nc(COc5ccccc5)nc4c3c2-c2ccc(OC)cc2)cc1	117	n	+
C=CCSC1=C(C#N)C(c2cccc(OC)c2)CC(=O)N1 (centres undefined)	n	n	x
Cc1cc(C)n(CCc2nc3c4ccccc4n(CC(=O)Nc4ccc(Cl)cc4F)c(=O)n3n2)n1	x	n	x
CCOC(=O)CSc1nc(-c2cccs2)nc2c1c(=O)n(C)c(=O)n2C	x	n	x
O=C(Cn1nnc(-c2ccccc2Cl)n1)NCc1ccc2c(c1)OCO2	n	x	x
CCCCCCC(=O)N(O)C1CC(=O)N(c2ccc(Br)cc2)C1=O (centres undefined)	n	n	x
CC(C)C1Cc2c(C#N)c(N)sc(=S)c2CO1 (centres undefined)	n	n	x
SMILES	RmlC RmlD mix	HIV RNase H inh	RmlCD artifact
CCCCc1c(C)c(C#N)c2[nH]c3ccccc3n2c1=O	n	x	x
NS(=O)(=O)c1ccc(CCNC(=O)C2Cc3ccccc3CN2C(=O)c2ccco2)cc1 (centres undefined)	n	x	x
C=CCNC(=O)c1c(CSc2ccc(Cl)cc2)noc1C(=O)NCc1ccccc1	n	x	x
O=C(NCCc1ccccc1)[C@@H]1CC=C[C@@H]2CCN(Cc3ccccc3)C(=O)[C@@H]21	n	x	x
CCOC(=O)C1=C(CSc2nc(-c3ccccc3)ccc2C#N)OC(N)=C(C#N)C1c1ccccc1 (centres undefined)	n	x	x
COc1cc(OC)c(C2C(C(=O)O)c3ccccc3C(=O)N2C)cc1OC (centres undefined)	n	n	x
COCCCn1cnc2c(c1=O)c1nc3ccccc3nc1n2-c1ccccc1	n	n	x
COCCCn1c(=NC(=O)c2ccncc2)c(C#N)cc2c(=O)n3cccc(C)c3nc21	104	n	+
COC(=O)c1cc(OC)c(OC)cc1NC(=O)c1oc2ccccc2c1C	x	n	x
CCOC(=O)N1CC=C2C(C#N)=C(N)C(C#N)(C#N)[C@H](c3ccc(OCC)c(OCC)c3)[C@H]2C1	n	n	x
CCc1cc(=O)oc2cc(C)c(CN3CCCC(C)C3)c(O)c12 (centres undefined)	n	n	x
Cc1ccc(C(=O)N2CCC3(CC2)Oc2ccc(F)cc2C(=O)C32CC(c3ccccc3)=NO2)s1 (centres undefined)	n	x	x
CCOC(=O)c1sc(NC(C)=O)c(C(=O)OCC)c1C	n	n	x
O=C(Nc1ccc2oc(-c3ccc4ccccc4c3)nc2c1)c1ccc2c(c1)OCCO2	36	x	+
CCOC(=O)Nc1ccc2c(CN3C(=O)NC4(CCCC4)C3=O)cc(=O)oc2c1	74	n	+
O=C(NCc1ccc(C(F)(F)F)cc1)C1CC(c2c(Cl)cccc2Cl)=NO1 (centres undefined)	n	x	x
CCOC(=O)c1c(NC(=O)CSc2nc3ccccc3o2)sc(C)c1C	n	x	x
